In PubChem BioAssay (NCATS):
Inconclusive results are not listed. The source made the active and inactive calls. Unless noted, the call rests on the fitted dose curve; in most records, active means well fitted curve in the direction sought with a large enough effect; inconclusive means small, poorly fitted or top-dose-only effect, or another doubt; inactive means no such curve, though single readings can be large; an effect the other way counts as inactive or inconclusive.

How the values were obtained:
[1] = qHTS for Inhibitors of the Functional Ribonucleoprotein Complex (vRNP) of Lassa (LASV) Arenavirus: LASV Primary Screen - GLuc reporter signal (AID 1347082; calls by dose curve; tested in HEK293 reporter line; further: nearly all actives have a fitted effect of over 60% in size; further: potency means the concentration at half of the fitted maximal effect)
[2] = qHTS for Inhibitors of the Functional Ribonucleoprotein Complex (vRNP) of Lassa (LASV) Arenavirus: Viability assay - alamar blue signal for LASV Primary Screen (AID 1347083; calls by dose curve; tested in HEK293 reporter line; further: series mostly up to about 57 µM; nearly all actives have a fitted effect of over 80% in size)
[3] = NS1 protein of Zika virus - qHTS assay to identify small molecule inhibitors in human HEK 293 cells (AID 1347053); further: series mostly up to about 46 µM; nearly all actives have a fitted effect of over 55% in size
Outline: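 HEK 293 cells, seeded 20 h at 37 C, were pretreated with compound 1 h, then infected with ZIKV MR766 (MOI = 0.5) for 24 h. NS1 was read by TR-FRET with two anti-NS1 antibodies, normalized to uninfected and infected wells.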

[4] = qHTS for Inhibitors of the Functional Ribonucleoprotein Complex (vRNP) of Lymphocytic Choriomeningitis Arenaviruses (LCMV): Viability assay - alamar blue signal for LCMV Primary Screen (AID 1347085; calls by dose curve; tested in HEK293 reporter line; further: nearly all actives have a fitted effect of over 80% in size; further: potency means the concentration at half of the fitted maximal effect)
[5] = target: Nucleoprotein (Lymphocytic choriomeningitis virus (strain Armstrong)) (UniProt P09992); assay: qHTS for Inhibitors of the Functional Ribonucleoprotein Complex (vRNP) of Lymphocytic Choriomeningitis Arenaviruses (LCMV): LCMV Primary Screen - GLuc reporter signal (AID 1347086; calls by dose curve; further: series mostly up to about 57 µM; nearly all actives have a fitted effect of over 70% in size)
Nucleoprotein (Lymphocytic choriomeningitis virus (strain Armstrong)), sequence (P09992 whole entry, looked up): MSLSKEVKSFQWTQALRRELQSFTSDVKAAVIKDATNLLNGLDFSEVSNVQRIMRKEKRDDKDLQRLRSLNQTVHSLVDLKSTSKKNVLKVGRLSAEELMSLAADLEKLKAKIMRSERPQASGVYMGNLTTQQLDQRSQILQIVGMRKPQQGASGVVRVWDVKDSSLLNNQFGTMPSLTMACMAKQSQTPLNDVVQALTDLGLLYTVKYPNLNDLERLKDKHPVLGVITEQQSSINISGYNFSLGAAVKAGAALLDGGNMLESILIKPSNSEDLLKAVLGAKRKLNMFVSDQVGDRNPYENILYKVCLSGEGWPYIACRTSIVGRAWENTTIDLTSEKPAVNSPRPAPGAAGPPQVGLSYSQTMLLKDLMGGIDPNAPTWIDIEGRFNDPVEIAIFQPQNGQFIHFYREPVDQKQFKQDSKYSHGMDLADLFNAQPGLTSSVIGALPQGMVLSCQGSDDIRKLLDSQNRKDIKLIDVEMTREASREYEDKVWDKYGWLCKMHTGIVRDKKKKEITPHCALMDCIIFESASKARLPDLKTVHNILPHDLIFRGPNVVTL

[6] = qHTS of pediatric cancer cell lines to identify multiple opportunities for drug repurposing: Primary screen for TC32 cells (AID 1347089); further: nearly all actives have a fitted effect of over 60% in size; further: potency means the concentration at half of the fitted maximal effect
Outline: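 In the primary qHTS, MIPE compounds were tested at 11 concentrations (0.78 nM to 46 µM) and NPC compounds at 8 (0.59 nM to 46 µM) on TC32 cells for 48 h. CellTiter-Glo luminescence gave viability.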

Measured: Potency

CO[C@]12CC[C@@]3(C[C@@H]1[C@](C)(O)C(C)(C)C)[C@@H]1Cc4ccc(O)c5c4[C@@]3(CCN1CC1CC1)[C@H]2O5
inactive: [1] | [2]

CC(C)NCC(O)c1ccccc1Cl (stereo not given)
inactive: all assays above

CCN(CC)C(=O)N[C@@H]1C=C2c3cccc4[nH]cc(c34)C[C@@H]2N(C)C1
not listed: [4]
inactive: all other assays above

CCCC1CCCCN1 (stereo not given)
inactive: all assays above

COC(=O)C1=C(C)NC(C)=C(C(=O)OCCN(C)Cc2ccccc2)C1c1cccc([N+](=O)[O-])c1 (stereo not given)
inactive: [1]

Oc1cc(Cl)ccc1Oc1ccc(Cl)cc1Cl
inactive: all assays above

C=CCN1CC[C@]23c4c5ccc(O)c4O[C@H]2C(=O)CC[C@@]3(O)[C@H]1C5
not listed: [4]
inactive: all other assays above

CN(C)[C@@H]1C(=O)C(C(N)=O)=C(O)[C@@]2(O)C(=O)C3=C(O)c4c(O)cccc4[C@@](C)(O)[C@H]3C[C@@H]12
inactive: all assays above

C[C@]12CC[C@H]3[C@@H](CCC4=CC(=O)CC[C@@H]43)[C@@H]1CC[C@@H]2OC(=O)CCc1ccccc1
inactive: all assays above

C#CCOC(C(=O)OCCN(C)C)(c1ccccc1)c1ccccc1
inactive: all assays above

CSc1ccc2c(c1)N(CCC1CCCCN1C)c1ccccc1S2 (stereo not given)
inactive: [1]

COc1cc([C@@H]2c3cc4c(cc3[C@H](O)[C@H]3COC(=O)[C@H]23)OCO4)cc(OC)c1OC
inactive: [1]

CCN(CC)CCN1C(=O)CN=C(c2ccccc2F)c2cc(Cl)ccc21
inactive: [3] | [4] | [5] | [6]

CC(=O)[C@]1(O)Cc2c(O)c3c(c(O)c2[C@@H](O[C@H]2C[C@H](N)[C@H](O)[C@H](C)O2)C1)C(=O)c1ccccc1C3=O
active: [1] 3.98 µM

CN(C)CCCN1c2ccccc2Sc2ccc(Cl)cc21
inactive: [1]

CC(=O)Nc1cc([As](=O)(O)O)ccc1O
inactive: all assays above

COc1c(C)c2c(c(O)c1C/C=C(\C)CCC(=O)OCCN1CCOCC1)C(=O)OC2
inactive: [1]

C=CC(=O)Nc1cc2c(Nc3ccc(F)c(Cl)c3)ncnc2cc1OCCCN1CCOCC1
inactive: [1]

Cn1ccc2cc3c(cc21)CCN3C(=O)Nc1cccnc1
inactive: [1]

CC(C)n1c(/C=C/[C@@H](O)C[C@@H](O)CC(=O)O)c(-c2ccc(F)cc2)c2ccccc21
inactive: [1]

CN1CCN(C(=O)O[C@H]2c3nccnc3C(=O)N2c2ccc(Cl)cn2)CC1
inactive: all assays above

CN(C)c1nc(N(C)C)nc(N(C)C)n1
inactive: [1]

CCN(C(C)=O)c1cccc(-c2ccnc3c(C#N)cnn23)c1
inactive: all assays above

COc1ccc2c(c1OC)CN1CCc3cc4c(cc3C1C2)OCO4 (stereo not given)
inactive: all assays above

CC[N+]1(C)CCCC(OC(=O)C(O)(c2ccccc2)c2ccccc2)C1 (stereo not given)
inactive: all assays above

CN(C)CCN(C)CCc1ccc(Cl)c(Cl)c1
active: [4] 21.7 µM
inactive: [3] | [6]

C[C@H]1O[C@@H](O[C@H]2[C@@H](O)C[C@H](O[C@H]3[C@@H](O)C[C@H](O[C@H]4CC[C@@]5(C)[C@H](CC[C@@H]6[C@@H]5CC[C@]5(C)[C@@H](C7=CC(=O)OC7)CC[C@]65O)C4)O[C@@H]3C)O[C@@H]2C)C[C@H](O)[C@@H]1O
active: [6] 0.0374 µM
inactive: [3]

O=c1oc2ccccc2c(O)c1C(CC(O)c1ccc(-c2ccc(Br)cc2)cc1)c1ccccc1 (stereo not given)
inactive: all assays above

CC(C)CC(N(C)C)C1(c2ccc(Cl)cc2)CCC1 (stereo not given)
not listed: [2]
inactive: all other assays above

C[C@@H]1[C@@H](C(=O)C[C@H]2O[C@@H]3O[C@]4(C)CC[C@@H]5[C@H](C)CC[C@@H]([C@H]2C)[C@@]35OO4)O[C@@H]2O[C@]3(C)CC[C@H]4[C@H](C)CC[C@@H]1[C@@]24OO3
active: [4] 21.7 µM
inactive: [3] | [2]

COc1ccc(Cc2nccc3cc(OC)c(OC)cc23)cc1OC
inactive: [3] | [2] | [4] | [6]

CCOP(=S)(OCC)Oc1cc(C)nc(C(C)C)n1
inactive: all assays above

CCCSc1ccc2nc(NC(=O)OC)[nH]c2c1
inactive: [1]

N[C@@H](Cc1ccc(Oc2cc(I)c(O)c(I)c2)c(I)c1)C(=O)O
inactive: all assays above

O=C1OCCN1/N=C/c1ccc([N+](=O)[O-])o1
inactive: [1] | [2] | [4]

CC(C)C(=O)Nc1ccc([N+](=O)[O-])c(C(F)(F)F)c1
inactive: [1] | [2] | [4]

NC(=O)N/N=C/c1ccc([N+](=O)[O-])o1
inactive: [1] | [2] | [4]

NNc1nncc2ccccc12
inactive: [1] | [2] | [4] | [5]

O=C(O)C1(C(=O)O)CCC1.[NH2-].[NH2-].[Pt+2]
inactive: [1] | [2] | [4] | [5]
